# This is a sample that favours compounds with a hit; in the whole collection about 2.4% have one here.
# D2 ag-1: activates the human D2 dopamine receptor; actives 0.53% (n = 340,000); HEK293 T-REx D2 cells, calcium flux agonist mode; activation, % at 2 µM; AID 485358;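 active means activation over 3 SD above normal in the single-dose calcium agonist read, cut at about 30% in these data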
# Target sequence (P14416 whole entry, looked up): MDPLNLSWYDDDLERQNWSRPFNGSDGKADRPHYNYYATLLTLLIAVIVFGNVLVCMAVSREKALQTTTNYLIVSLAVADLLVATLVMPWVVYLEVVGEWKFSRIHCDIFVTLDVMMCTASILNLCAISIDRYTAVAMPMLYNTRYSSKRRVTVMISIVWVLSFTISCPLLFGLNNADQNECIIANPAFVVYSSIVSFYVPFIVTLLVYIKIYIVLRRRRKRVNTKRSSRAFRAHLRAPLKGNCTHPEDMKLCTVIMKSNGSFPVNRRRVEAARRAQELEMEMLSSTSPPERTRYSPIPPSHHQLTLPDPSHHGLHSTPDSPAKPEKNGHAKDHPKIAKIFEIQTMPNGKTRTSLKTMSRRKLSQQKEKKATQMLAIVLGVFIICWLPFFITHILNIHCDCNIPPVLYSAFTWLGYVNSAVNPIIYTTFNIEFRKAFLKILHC
#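 In this primary screen, compounds producing a positive calcium signal within 180 s of addition to tetracycline-induced, force-coupled HEK293 Trex D2 cells are flagged; cells are dye-loaded with a no-wash calcium kit beforehand.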
# D2 PAM-1: positive allosteric modulators of human D2 dopamine receptor; DiscoveRx D2 beta-arrestin cells, luminescence, 90 min; 100% = 57 uM dopamine signal; actives 0.23% (n = 360,000); potentiation, % (concentration not given with the values); P14416; in the data active means potentiation above about 50%
#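 PathHunter beta-arrestin assay in DiscoveRx D2 cells. Compounds were added with an EC20 of dopamine (50 nM final) for 90 min at 37 deg C. Luminescence was read 1 h after detection reagent, with 57 uM dopamine as the EC100 control.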
# D2 antag: antagonizes the human D2 dopamine receptor | HEK293 TREx D2 cells, calcium flux, dopamine EC80 | inhibition, % at 10 µM | actives 2% (n = 340,000); in the data active means inhibition above about 30%; inactive means below that, where a call was filed
#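 Tetracycline-induced HEK293 T-REx cells expressing D2 force-coupled to calcium signalling were dye-loaded, exposed to compound for 180 s, then challenged with an EC80 of dopamine; calcium flux was followed kinetically for a further 180 s.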
# D2 ag-2: human D2 receptor agonism in beta-arrestin assay | P14416 | DiscoveRx PathHunter D2 beta-arrestin, luminescence, 90 min; 100% = 57 uM dopamine signal | activation, % (test concentration not listed) | actives 0.084% (n = 360,000); in the data active means activation above about 40%
#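 Agonist mode: compounds alone added to overnight-plated D2 PathHunter cells for 90 min at 37 C, with 57 uM final dopamine (EC100) defining full response. Beta-arrestin recruitment detected by chemiluminescent reagent, read after 1 h at ambient temperature.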
# D2 PAM-2: positively modulates the human D2 dopamine receptor allosterically | HEK293 T-REx D2, calcium flux, EC20 dopamine potentiation | potentiation, % at 10 µM | actives 0.34% (n = 340,000);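 active means potentiation over 3 SD above the plate norm, cut at about 30% in these data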
#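 Potentiation of an EC20 dopamine calcium response is measured in a force-coupled, tetracycline-inducible Hek293 Trex D2 line. Compound-only kinetic reads over 180 s flag agonists before dopamine addition.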
# Numbers stand for hits; 0 = inactive; - = no result given.
SMILES,D2 ag-1,D2 PAM-1,D2 antag,D2 ag-2,D2 PAM-2
COc1ccc(-c2nc3sc(CCNC(=O)C(=O)Nc4ccc(C)c(F)c4)c(C)n3n2)cc1,0,-,-,-,0
CCCn1cc(S(=O)(=O)CC(=O)Nc2ccc(OC)cc2OC)c2ccccc21,0,68.1,0,0,0
COc1ccc(-c2cn3nc(N4CCCC(C(=O)Nc5ccccc5OC)C4)sc3n2)cc1 (configuration not stated),0,-,-,-,0
CCc1ccc(NC(=O)N2CCN(Cc3cc(=O)n4nc(-c5ccccc5OC)sc4n3)CC2)cc1,0,-,-,-,0
Cc1c(Cl)cccc1NC(=O)N1CCN(C(=O)c2ccco2)CC1,31.4,0,0,0,0
Cc1oc2ccc(O)c(CN3CCCC(C)C3)c2c1C(=O)Nc1ccccc1 (configuration not stated),0,-,-,-,0
O=C(O)CCn1nnc(-c2cccs2)n1,0,0,0,0,0
Cc1ccc(O)c(NC(=O)CSc2n[nH]c(C)c2[N+](=O)[O-])c1,-,0,-,0,-
Cc1ccc(Oc2ncc(CN3CCOCC3)s2)cc1,0,0,0,0,0
O=C(O)c1ccccc1C(=O)NC1Cc2ccccc2C1,35,0,0,0,0
CCN(CC)CC(=O)Nc1cc(N(C)C)nc2ccccc12,0,0,0,0,0
CCOC(=O)C1CCCN(Cc2nc(Cc3cccc(F)c3)no2)C1 (configuration not stated),0,0,0,0,0
COc1ccc(C2=NS(=O)(=O)N(C)C(C(=O)Nc3ccc(OC)c(OC)c3)=C2)cc1,0,0,56,0,0
NC(=O)C[n+]1cccc(CNC(=O)c2ccc(OC(F)F)cc2)c1,0,0,32,0,0
Cc1ccsc1CN(C(=O)c1oc2cc(Br)ccc2c1C)C1CCS(=O)(=O)C1 (configuration not stated),0,-,-,-,0
O=C(OCCN1C(=O)c2cccc3c(N4CCOCC4)ccc(c23)C1=O)c1ccc(Cl)cc1Cl,36,0,0,0,0
COc1ccc(S(=O)(=O)NC(C)C(=O)N2CCCC2)cc1C (configuration not stated),0,0,32,0,0
O=C(NCc1cccnc1)c1ccc(-c2cc(Cl)ccc2Cl)o1,0,0,49.9,0,0
CCOC(=O)CCC(=O)c1c(C)oc2ccc(OC)cc12,0,0,0,0,30
CCN(CCN(C)C)C(=O)C1CCN(S(=O)(=O)c2c(C)noc2/C=C/c2ccccc2F)CC1,0,0,0,0,0
Cc1ccc(OCCC(=O)OCC(=O)N2CCN(S(=O)(=O)c3ccc(C)cc3C)CC2)cc1,0,0,0,0,0
CCOc1cccc(-c2c(C(=O)N/N=C/c3cccs3)nnn2-c2nonc2N)c1,0,0,31.8,0,0
COC(=O)c1ccc(-c2ccc(/C=N/N3C(=O)C4C5C=CC(C6CC56)C4C3=O)o2)cc1 (configuration not stated),0,0,0,0,0
Clc1ccc2c(c1)CCc1cccnc1C2=C1CCNCC1,-,-,30,-,-
CC(C)C(NC(=O)CN(c1cccc(F)c1)S(C)(=O)=O)C(C)C,0,0,38.6,0,0
SMILES,D2 ag-1,D2 PAM-1,D2 antag,D2 ag-2,D2 PAM-2
COc1ccc(C(=O)O)c(OC)n1,0,0,30.1,0,0
CCOc1ccccc1OCCNC1CCCC1,0,0,61.8,0,0
COc1ccc(N2CCN(Cc3cc4c(cc3O)CCC4)CC2)cc1,0,0,0,0,0
CC(=O)c1ccc(OCC(=O)NC2CCCCCC2)cc1,0,0,0,0,30.8
CCOC(=O)C1CCCN(CC(O)COC(c2ccccc2)c2ccccc2)C1 (configuration not stated),0,0,33,0,-
CC(C)c1ccc(NC(=O)C2Cc3ccccc3N2C(=O)c2ccccc2)cc1 (configuration not stated),-,-,-,-,0
Cc1sc2nc(CSc3ccccc3)nc(N3CCN(C)CC3)c2c1C,0,0,90,0,0
O=C(NC1CC2CCCC(C1)N2Cc1ccccc1)c1ccc([N+](=O)[O-])cc1 (configuration not stated),0,0,86.6,0,0
Cc1ccc(NC(=O)c2c(C)nn(-c3ccccc3)c2-n2cccc2)c(Cl)c1,0,-,-,-,0
CC(C)Cc1cc(CN2CCCC(CO)(Cc3cccc(Cl)c3)C2)[nH]n1 (configuration not stated),0,0,53,0,0
CCCN(C(=O)Nc1cn(CC(C)C)c(=O)c2ccccc12)c1ccc(F)cc1,0,-,-,-,0
O=C(CCNS(=O)(=O)c1ccccc1)NCCCSc1ccccc1,0,0,0,0,0
Cc1nn(C)c(Sc2ccccc2N)c1[N+](=O)[O-],0,0,0,44.5,0
CC1CN(C(=O)CCC(=O)NCCCN2CCN(Cc3ccccc3)CC2)c2cc(Cl)ccc2O1 (configuration not stated),0,0,37,0,0
CCCCOc1ccc(C(=O)NCCc2sc3nc(-c4ccc(OC)cc4)nn3c2C)cc1,0,-,-,-,0
O=C(CN1CCC(O)(c2ccccc2F)CC1)NCCc1c[nH]c2ccccc12,0,0,86.0,0,0
Cc1noc(C)c1S(=O)(=O)N1CCC(C(=O)Nc2ccccn2)CC1,0,0,0,0,34
CCC1CCCCN1C(=O)N[C@@H](CCSC)C(=O)OC (some centres not stated),0,0,37,0,0
CC(=O)NNC(=O)CN1C(=O)/C(=C/c2ccccc2)SC1=S,0,0,74,0,0
COC(=O)Cn1c(C2CC(=O)N(c3c(C)cccc3C)C2)nc2ccccc21 (configuration not stated),0,-,-,-,-
COc1ccccc1N1CCN(C2CCCN(Cc3cccc(O)c3)C2)CC1 (configuration not stated),0,0,49,0,0
COc1ccc(Cl)cc1NC(=S)NCCc1ccc(F)cc1,0,0,40,0,0
COc1ccc(CCNC(=O)CSC2=NS(=O)(=O)c3cc(Cl)ccc3N2)cc1OC,0,0,0,0,0
Cc1nn(-c2ccccc2)c(Cl)c1C(=O)NCc1cccs1,0,0,44,0,0
COc1cccc(-c2cc3c(-n4cccc4)ncnc3o2)c1,0,0,37.4,0,0
SMILES,D2 ag-1,D2 PAM-1,D2 antag,D2 ag-2,D2 PAM-2
Cc1ccccc1C1N(c2nccs2)C(=O)C2CCCN21 (configuration not stated),0,0,0,0,0
CS(=O)(=O)Nn1cnc2ccccc2c1=O,0,0,0,0,35
CCOc1cc(-c2cc(-c3ccc(N)cc3)nc(N)c2C#N)ccc1O,0,0,0,0,0
Cc1nn(C)c(C(=O)NCc2ccc(Cl)cc2)c1Cl,0,0,44,0,0
CSc1cccc(NC(=O)N2CCN(S(=O)(=O)c3ccc4c(ccn4C)c3)CC2)c1,0,-,-,-,0
CC1CCCN(CCCNS(=O)(=O)c2cc(Br)cc3c2N(C(=O)C2CC2)CC3)C1 (configuration not stated),-,0,-,0,-
